Compound activity: PubChem BioAssay, National Center for Advancing Translational Sciences (NCATS)
Sampled rows, rich in hits. Any-hit rate of the full collection: about 8.7%.
Vaccinia Venus: qHTS for Stage-Specific Inhibitors of Vaccinia Orthopoxvirus: Venus Reporter Primary qHTS | AID 720580, 2013 | Potency, µM (doses to about 36.5 µM), actives largely listed as inhibitors | Vaccinia virus Venus reporter expression, fluorescence | 330,000 compounds, 0.46% hits; calls by dose curve; tested in A549 cells; also: nearly all actives have a fitted effect of over 30% in size
VACV mCherry inh: qHTS for Stage-Specific Inhibitors of Vaccinia Orthopoxvirus: mCherry Reporter Primary qHTS | Vaccinia virus mCherry reporter infection, fluorescence | Potency, µM (titrated, usually from 36.5 µM), usual class: inhibitors | 310,000 compounds, 0.63% hits; calls by dose curve; tested in A549 cells; also: nearly all actives have a fitted effect of over 35% in size
Pf growth 96h: Primary qHTS for delayed death inhibitors of the malarial parasite plastid, 96 hour incubation | P. falciparum luciferase reporter growth, 96 h | Potency, µM (series often up to 28.7 µM), most hits filed as inhibitors | 320,000 compounds, 6.9% hits | AID 504834, 2011
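Parasite growth measured via integrated firefly luciferase reporter in P. falciparum. Infected erythrocytes at 2% hematocrit, 0.05% parasitemia final were treated 96 hours at 37 C under 5% CO2, and luminescence was read.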
Pf growth 48h: Primary qHTS for delayed death inhibitors of the malarial parasite plastid, 48 hour incubation | P. falciparum luciferase growth in erythrocytes, 48 h | 310,000 compounds, 5.9% hits | Potency, µM (top dose mostly 28.7 µM), most hits filed as inhibitors
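A one-generation exposure of luciferase-tagged malaria parasites in RPMI 1640/Albumax erythrocyte culture, 37 C and 5% CO2. Inhibition is inferred from decreased luminescence after adding detection reagent.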
AMA1-RON2 inh: qHTS for Inhibitors of AMA1-RON; Towards Development of Antimalarial Drug Lead: Primary Screen | AlphaScreen AMA1-biotinylated RON2 peptide binding | Potency, µM (doses to about 58.2 µM), actives largely listed as inhibitors | 360,000 compounds, 0.2% hits; also: nearly all actives have a fitted effect of over 45% in size
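AMA1 (3D7) with his tag at 25 nM final met compounds first, then biotinylated RON2 peptide at 25 nM; detection used donor plus acceptor beads, 10 µg/mL apiece, read by AlphaScreen after 30 min at room temperature.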
Large screens that a line does not name were inactive. Unless noted, calls follow the shape of the dose curve; as a rule, active = well fitted curve in the direction sought with a large enough effect; inconclusive = small, poorly fitted or top-dose-only effect, or another doubt; inactive = no such curve, though single readings can be large; an effect the other way counts as inactive or inconclusive.

CCN(CC)S(=O)(=O)c1ccc2c(c1)N(CC(=O)NCCc1ccccc1)C(=O)CO2	none (no result: Pf growth 96h, Pf growth 48h, AMA1-RON2 inh)
Cc1nn2c(-c3ccc(S(=O)(=O)N4CCN(CCO)CC4)o3)nnc2c2ccccc12	Pf growth 96h 10.4µM, Pf growth 48h 9.28µM (no result: Vaccinia Venus, VACV mCherry inh)
NC(N)=NCCCC(NC(=O)c1ccccc1)C(=O)Nc1ccc([N+](=O)[O-])cc1 (centres undefined)	Pf growth 96h 9.28µM, Pf growth 48h inconclusive
Cc1cc(C)c2c(n1)nn1c(N3CCN(Cc4ccccc4)CC3)cc(C)nc21	none (no result: Pf growth 96h)
COc1cc(CNc2ccccc2)c([N+](=O)[O-])cc1OC	Pf growth 48h 13µM, AMA1-RON2 inh inconclusive
CCC1=C(OC(=O)N(CC)CC)N2C(=O)OC(=NCC(=O)OC)[C@]2(Cc2ccccc2)[C@H]2C1=CC[C@H]1C(=O)N(CC(=O)OC)C(=O)[C@H]12	Pf growth 96h inconclusive, Pf growth 48h 12µM
CCn1c(CNc2ccc(F)cc2)nnc1SCC(=O)Nc1ccc(OC)cc1	Pf growth 48h inconclusive
O=C(C1CC1)N1CCCC(c2ccc(Cl)cc2)=N1	none
O=C(NCc1ccccc1Cl)c1cccc2c1C(=O)c1ccc(-c3ccc(OC(F)(F)F)cc3)cc1S2(=O)=O	Vaccinia Venus 10µM, VACV mCherry inh inconclusive (no result: Pf growth 96h, Pf growth 48h)
Cn1nnnc1NC(=O)c1ccccc1Cl	none (no result: Vaccinia Venus, VACV mCherry inh)
CCOC(=O)c1ccc(NC(=O)CC2C(=O)N(c3ccc(F)cc3)C(=O)N2CCC(C)C)cc1 (centres undefined)	Pf growth 96h 5.86µM (no result: Vaccinia Venus, VACV mCherry inh, Pf growth 48h)
CCOc1ccc(NC(=O)NC(C)c2c(-n3cccc3)sc3c2CCN(CC)C3)cc1 (centres undefined)	none (no result: Pf growth 96h, Pf growth 48h, AMA1-RON2 inh)
CCOC(=O)c1cc(C)n(Cc2ccccc2)c1C	Pf growth 96h 6.6µM, Pf growth 48h 3.3µM (no result: Vaccinia Venus, VACV mCherry inh)
COc1cc(NC(=O)Cn2c(=O)cc(C)c3c(C)nn(-c4ccc(C)cc4)c32)cc(OC)c1	none (no result: Pf growth 96h, Pf growth 48h, AMA1-RON2 inh)
CCn1c(COc2ccccc2C)nnc1SCC(=O)CC(=O)Nc1ccccc1	Pf growth 48h 10µM (no result: Vaccinia Venus, VACV mCherry inh)
CC1(C)CC(=O)C2=C(C1)c1c(ccc3ccccc13)NC2c1ccc(C(=O)O)cc1 (centres undefined)	Pf growth 96h inconclusive, Pf growth 48h inconclusive
Cc1cccc(NC(=O)CSc2nnc3[nH]c(=O)cc(-c4ccccc4)n23)c1C	none (no result: Pf growth 96h, Pf growth 48h, AMA1-RON2 inh)
COc1ccc(CNC(=O)c2ccc(CNS(=O)(=O)c3ccc(F)cc3)cc2)cc1	none (no result: Pf growth 96h, Pf growth 48h, AMA1-RON2 inh)
Cc1ccc(CN2CCC(c3nc4ccc(Cl)cc4[nH]3)CC2)cc1	Vaccinia Venus inconclusive, Pf growth 96h inconclusive, Pf growth 48h 8.28µM
OC1(c2ccccc2)CCN(Cc2ccccc2)CC1	Pf growth 96h inconclusive
COc1ccc(C)cc1S(=O)(=O)N(CC(=O)NCc1ccc(Cl)cc1)Cc1ccccc1	Vaccinia Venus inconclusive, Pf growth 96h 11.7µM (no result: Pf growth 48h)
COc1ccc(CNC(=O)CN(Cc2ccccc2)S(=O)(=O)c2ccc(Cl)cc2)cc1	Pf growth 96h inconclusive (no result: Vaccinia Venus, VACV mCherry inh, Pf growth 48h)
C/C(CCN1CCc2nc(-c3ccccc3)c(-c3ccccc3)cc2C1)=N\O[C@H](C)c1cn([C@H](CO)Cc2ccccc2)nn1	Pf growth 96h 13.1µM, Pf growth 48h 9.28µM (no result: Vaccinia Venus, VACV mCherry inh, AMA1-RON2 inh)
COc1ccc(Cl)cc1NC(=O)c1ccc2c(SCC(=O)O)c3c(nc2c1)CCCC3	Pf growth 96h inconclusive, Pf growth 48h inconclusive
CCN(CC)S(=O)(=O)c1ccc(N2CCOCC2)c(NC(=O)c2c3c(nc4ccccc24)CCC3)c1	Pf growth 96h 4.65µM, Pf growth 48h 7.38µM
Cc1ccc(S(=O)(=O)c2cn(CC(=O)Nc3ccc4c(c3)OCO4)c3ccccc3c2=O)cc1	none (no result: Pf growth 96h, Pf growth 48h, AMA1-RON2 inh)
CCCCN1C(=O)CN(C2CCCCCC2)C(=O)C1c1ccc(OC(C)C)c(OC)c1 (centres undefined)	none (no result: Pf growth 96h, Pf growth 48h, AMA1-RON2 inh)
COc1ccc(NC(=O)CCc2c(C)nn(-c3ccc(N4CCCCC4)nn3)c2C)cc1Cl	none (no result: Pf growth 96h, Pf growth 48h, AMA1-RON2 inh)
CCC12CN3CC(CC)(CN(C1)C3c1ccc(OC(C)C)cc1)C2=O (centres undefined)	Pf growth 96h 4.7µM, Pf growth 48h inconclusive
COc1ccc(C)cc1NC(=O)c1c(C(=O)Nc2cccc(C)c2C)sc2nc(C)cc(=O)n12	none (no result: Pf growth 96h, Pf growth 48h, AMA1-RON2 inh)
COc1ccc(NC(=O)CSc2ccc3nnc(CCNC(=O)c4ccccc4)n3n2)cc1	Pf growth 96h inconclusive (no result: Vaccinia Venus, VACV mCherry inh)
COc1ccc(Cn2c(CCC(=O)N3CCN(c4ccccn4)CC3)nc3ncccc3c2=O)cc1	Pf growth 96h inconclusive, Pf growth 48h 12µM
